12-LOX inh: ALOX12 (human) lipoxygenase inhibition. P18054. purified 12hLO, xylenol orange hydroperoxide absorbance. Potency, µM (doses to about 108 µM), for inactives: at the top dose activity change, negative = inhibition, most hits filed as inhibitors. actives 1.1% (n = 580,000); also: % is scaled to controls: 0 for no effect and ±100 for the full control effect
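Hydroperoxide product was detected by ferrous iron/xylenol orange as the 573 to 405 nm absorbance ratio. Arachidonic acid at 40 uM (final) was turned over for 30 min at room temperature by 150 nM human 12hLO, pH 7.0 Hepes buffer, after 15 min compound preincubation.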
Sfp PPTase inh: Sfp phosphopantetheinyl transferase inhibition; Q9F4F7; actives 3.5% (n = 310,000); Biochemical Sfp PPTase activity, qHTS; AID 1490; Potency, µM, without a hit: largest response in the series, negative = inhibition, usual class: inhibitors;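 also: the enzyme is Sfp with the accession as filed and its product quenches rhodamine fluorescence; 0% = enzyme reaction without inhibitor and -100% = no enzyme wells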
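Compounds were incubated with enzyme (final 15 nM) for 15 min at room temperature before substrate addition started the reaction. Fluorescence at 525 nm excitation, 598 nm emission was recorded immediately and after 30 minutes.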
HP1b binding inh: inhibitors of HP1-beta chromodomain binding to methylated histone tails; AlphaScreen HP1-beta / biotin-H3K9me3 peptide binding; Potency, µM (titrated, usually from 114 µM), for the others: at the top dose activity change, negative = inhibition, actives largely listed as inhibitors; actives 0.56% (n = 390,000); also: nearly all actives have a fitted effect of over 70% in size
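HP1-beta protein (50 nM final) preincubated 30 min at room temperature with biotinylated H3(1-18)K9me3 peptide (50 nM) in PBS pH 7.4, 0.01% Tween-20, then compound added for 30 min. AlphaScreen streptavidin donor/nickel chelate acceptor beads (10 ug/mL final), 30 min dark, luminescence read.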
G9a block: G9a (human) methyltransferase inhibition; Q96KQ7; G9a H3K9 monomethylation, AlphaScreen, 2 h; Potency, µM (titrated, usually from 102 µM), without a hit: at the highest dose activity, negative = inhibition, hits mostly inhibitors; actives 8.8% (n = 350,000); also: % is scaled to controls: 0 for no effect and ±100 for the full control effect; nearly all actives have a fitted effect of over 75% in size
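Chemiluminescent proximity detection of H3K9 monomethylation, read after 10 min bead incubation in the dark. Reaction: 20 nM G9a, 500 nM biotin-H3K9 peptide, 20 uM SAM cofactor, 2 h, room temperature, following 15 min enzyme-compound preincubation.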
BAZ2B block: inhibitors of human BAZ2B bromodomain. Q9UIF8. AlphaScreen BAZ2B-H3K14Ac peptide displacement. Potency, µM (series often up to 114 µM), for inactives: at the highest dose activity change, negative = inhibition, actives largely listed as inhibitors. actives 4.4% (n = 360,000). AID 504333; also: % is scaled to controls: 0 for no effect and ±100 for the full control effect; nearly all actives have a fitted effect of over 60% in size
Target sequence (Q9UIF8 whole entry, looked up): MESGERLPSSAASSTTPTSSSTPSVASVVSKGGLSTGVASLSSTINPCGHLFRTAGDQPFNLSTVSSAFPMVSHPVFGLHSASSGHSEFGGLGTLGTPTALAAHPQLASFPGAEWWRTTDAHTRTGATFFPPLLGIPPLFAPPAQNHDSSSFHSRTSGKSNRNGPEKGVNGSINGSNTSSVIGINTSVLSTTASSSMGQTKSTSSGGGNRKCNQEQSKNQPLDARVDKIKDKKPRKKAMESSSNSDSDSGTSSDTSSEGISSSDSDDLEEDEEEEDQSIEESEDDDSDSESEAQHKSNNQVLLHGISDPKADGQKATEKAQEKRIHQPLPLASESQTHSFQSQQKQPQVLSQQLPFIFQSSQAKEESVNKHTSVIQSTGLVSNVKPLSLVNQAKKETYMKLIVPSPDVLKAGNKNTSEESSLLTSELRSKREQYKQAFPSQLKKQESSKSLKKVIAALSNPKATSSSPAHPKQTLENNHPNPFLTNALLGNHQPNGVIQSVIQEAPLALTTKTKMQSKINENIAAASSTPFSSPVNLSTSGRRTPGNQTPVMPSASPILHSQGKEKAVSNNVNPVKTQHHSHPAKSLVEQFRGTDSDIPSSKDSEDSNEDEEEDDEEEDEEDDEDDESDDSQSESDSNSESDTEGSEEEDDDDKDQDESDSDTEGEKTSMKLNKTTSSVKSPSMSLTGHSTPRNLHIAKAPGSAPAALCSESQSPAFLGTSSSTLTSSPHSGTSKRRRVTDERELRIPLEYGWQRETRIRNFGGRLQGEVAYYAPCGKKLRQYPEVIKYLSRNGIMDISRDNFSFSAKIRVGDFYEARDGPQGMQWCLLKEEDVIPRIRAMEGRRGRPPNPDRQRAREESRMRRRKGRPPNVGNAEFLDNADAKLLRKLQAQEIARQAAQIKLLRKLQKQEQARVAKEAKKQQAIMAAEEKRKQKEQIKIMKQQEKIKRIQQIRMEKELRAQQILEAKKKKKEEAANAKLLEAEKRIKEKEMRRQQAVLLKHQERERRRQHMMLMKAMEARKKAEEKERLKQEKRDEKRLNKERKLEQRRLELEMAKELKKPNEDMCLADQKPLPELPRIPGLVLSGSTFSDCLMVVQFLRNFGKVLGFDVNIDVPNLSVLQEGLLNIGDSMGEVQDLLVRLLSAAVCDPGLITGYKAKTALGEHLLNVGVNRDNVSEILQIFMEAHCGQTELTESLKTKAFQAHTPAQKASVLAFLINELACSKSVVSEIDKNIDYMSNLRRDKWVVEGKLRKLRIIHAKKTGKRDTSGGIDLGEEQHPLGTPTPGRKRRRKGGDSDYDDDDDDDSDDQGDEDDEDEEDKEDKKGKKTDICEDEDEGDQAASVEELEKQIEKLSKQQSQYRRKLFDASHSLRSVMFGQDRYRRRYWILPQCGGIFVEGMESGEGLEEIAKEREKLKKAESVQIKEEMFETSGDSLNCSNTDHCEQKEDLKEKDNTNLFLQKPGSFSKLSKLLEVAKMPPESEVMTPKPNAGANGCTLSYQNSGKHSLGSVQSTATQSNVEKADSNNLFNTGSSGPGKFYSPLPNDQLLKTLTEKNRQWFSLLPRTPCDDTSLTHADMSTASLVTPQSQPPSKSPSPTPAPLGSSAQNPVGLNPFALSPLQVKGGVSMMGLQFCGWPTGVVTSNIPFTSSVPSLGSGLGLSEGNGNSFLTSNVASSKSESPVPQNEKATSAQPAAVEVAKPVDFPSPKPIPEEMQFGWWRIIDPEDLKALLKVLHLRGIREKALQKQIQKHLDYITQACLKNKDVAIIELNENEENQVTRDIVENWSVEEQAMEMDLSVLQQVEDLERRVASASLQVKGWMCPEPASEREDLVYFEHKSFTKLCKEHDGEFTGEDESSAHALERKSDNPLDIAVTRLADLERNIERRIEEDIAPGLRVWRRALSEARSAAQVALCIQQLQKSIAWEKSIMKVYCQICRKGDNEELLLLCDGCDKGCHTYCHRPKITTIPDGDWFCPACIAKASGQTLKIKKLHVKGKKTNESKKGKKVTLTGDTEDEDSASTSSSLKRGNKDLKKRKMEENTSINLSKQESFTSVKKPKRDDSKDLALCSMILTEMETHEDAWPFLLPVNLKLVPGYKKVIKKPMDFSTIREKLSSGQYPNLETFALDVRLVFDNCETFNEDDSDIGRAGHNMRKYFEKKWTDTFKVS
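BAZ2B 50 nM plus b-H3(5-23)K14Ac 50 nM, PBS pH 7.4/0.01% Tween-20, 30 min RT; compound added (max 110 uM), 30 min RT; streptavidin donor/Ni-chelate acceptor beads 10 ug/mL final, 20 min dark; AlphaScreen read.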
JMJD2A Tudor: JMJD2A Tudor domain (human) inhibition; O75164; AlphaScreen JMJD2A-Tudor / H3K4me3 peptide binding; Potency, µM (series often up to 114 µM), for inactives: at the top dose activity change, negative = inhibition, usual class: inhibitors; actives 4.4% (n = 390,000); AID 504339; also: % is scaled to controls: 0 for no effect and ±100 for the full control effect; nearly all actives have a fitted effect of over 50% in size
Numbers without * were called inactive; ? = inconclusive; nt = no result given; [ ] = another dose, or the depositor's remark. Rows were chosen to be rich in hits. Some 8.7% of all compounds tested hit in one or more screens of this group. Calls follow the shape of the dose curve; as a rule, active = well fitted curve in the direction sought with a large enough effect; inconclusive = small, poorly fitted or top-dose-only effect, or another doubt; inactive = no such curve, though single readings can be large; an effect the other way counts as inactive or inconclusive. Potency is read from the fitted curve at half-maximal effect.

SMILES	12-LOX inh	Sfp PPTase inh	HP1b binding inh	G9a block	BAZ2B block	JMJD2A Tudor
CCCC(=O)NC(=S)Nc1ccc(NC(=O)c2cccs2)cc1	0%	13%	44%	11µM*	3%	-7%
O=C(c1csc(-c2ccsc2)n1)N1CCCC1c1ccccc1 (stereo not drawn)	-3%	nt	nt	nt	nt	nt
NCCCCCc1nnc(SCC(=O)c2ccc(Cl)cc2)o1	0%	50µM*	26%	50µM*	0%	-16%
CN(C)c1ccc(NC(=S)NC(=O)/C=C/c2ccco2)cc1	?	13%	17%	-35%	5%	-17%
CC(=O)Nc1ccc(NC(=O)C/C(C)=N/NC(=O)C(=O)Nc2ccc(C)c(Cl)c2)cc1	0%	5%	38%	56µM*	-39%	-1%
COc1ccc(CN2CCC3(CC2)CC(O)CCO3)c(OC)c1 (stereo not drawn)	13%	nt	nt	nt	nt	nt
COc1cc(OC)c(/C=N/NC(=O)c2ccc(NC(C)=O)cc2)cc1Br	0%	14%	38%	-4%	-3%	-12%
O=C1NC2(CCN(Cc3ccncc3)CC2)Oc2ccccc21	31%[176 µM]	nt	nt	nt	nt	nt
COc1cc(OC)cc(C(=O)NC2CCSC2=O)c1 (stereo not drawn)	-24%	7%	17%	20%[59 µM]	nt	-20%
Cc1ccc(C(=O)N2CCN(c3nc4c(c(=O)n(C)c(=O)n4C)n3Cc3ccccc3)CC2)cc1	42%	nt	nt	nt	nt	nt
Cc1ccc(NC(=O)C(NC2CCCc3ccccc32)c2ccccc2)c([N+](=O)[O-])c1 (stereo not drawn)	?	-41%	25µM*	11µM*	45µM*	4.5µM*
CNC(=O)[C@@H]1CN(C(=O)Cc2ccc(Br)cc2)C[C@H]1CO	28%	nt	nt	nt	nt	nt
CCc1ccc(CN2CCC(CO)(CN3CCCC3)CC2)cc1	35%	nt	nt	nt	nt	nt
CCn1c(C)nc2cc(C(=O)NNC(=S)Nc3ccc(Cl)cc3)ccc21	1%	-27%	21%	?	2%	-21%
COCC(=O)N(C)c1nnc(-c2ccccn2)s1	30%	13%	36%	2%[12.7 µM]	56µM*	-2%[11.4 µM]
N#CCCN(Cc1ccccc1)C(=S)NC(=O)c1ccccc1	-21%	-27%	15%	?	-32%	?
O=C(Cc1ccc(F)cc1)Nc1cc(S(=O)(=O)N2CCOCC2)ccc1N1CCCCC1	11%	nt	nt	nt	nt	nt
COc1cccc(C2c3c(oc4ccc(F)cc4c3=O)C(=O)N2CCN2CCOCC2)c1OC (stereo not drawn)	-9%	13%	4%	-18%[59 µM]	4%	-25%
Clc1ccc(/C=N/N=C(c2ccccc2)c2ccccc2)c(Cl)c1	8%	nt	nt	nt	nt	nt
COc1ccc(-c2nc3ccccc3c(=O)n2Cc2ccccc2)cc1CNc1ccc(NC(C)=O)cc1	nt	nt	nt	nt	nt	50µM*
COc1ccc(NC(=S)NC(NC(C)=O)C(Cl)(Cl)Cl)c([N+](=O)[O-])c1 (stereo not drawn)	?	-17%	?	11µM*	-6%	-26%
CC(NC(=O)c1cc2ccccc2oc1=O)C(=O)NCc1ccccc1 (stereo not drawn)	-28%	nt	nt	nt	nt	nt
CCCn1cnc2cc(NCc3cccs3)ccc21	0%	3%	-1%	18µM*	?	?
CCN1c2cc(C(=O)Nc3ccc(F)cc3)ccc2C(=O)N2CCCC21 (stereo not drawn)	21%	nt	nt	nt	nt	nt
CCc1ccc(OC(=O)c2ccccc2F)cc1	-30%	nt	nt	nt	nt	nt
SMILES	12-LOX inh	Sfp PPTase inh	HP1b binding inh	G9a block	BAZ2B block	JMJD2A Tudor
N#Cc1cccc(C(=O)Nc2ccc([C@H]3OCC(=O)N(C4CCOCC4)[C@@H]3CO)cc2)c1	10%	nt	nt	nt	nt	nt
CCOC(=O)c1oc2c(c1C)/C(=N\O)CCC2	9%	nt	nt	nt	nt	nt
COc1ccc(OC)c(NC(=O)Cn2cccc(-c3nc(-c4ccc(OC)c(OC)c4)no3)c2=O)c1	-21%	nt	nt	nt	nt	nt
COc1ccc(CCNC(=O)/C(C#N)=C/c2ccc(OCC(=O)NCC3CCCO3)cc2)cc1OC (stereo not drawn)	18%	17%	29%	8%[0.501 µM]	0%	-22%[57.1 µM]
CNCCOc1ccc(Cl)c(Cl)c1	-16%	-19%	?	40µM*	-33%	3.2µM*
N#CCCN(C(=S)NC(=O)c1ccco1)c1ccccc1F	-20%	22µM*	-20%	25µM*	-24%	-33%
Cc1ccc(C(OCC(O)CN2CCCCC2CO)c2ccccc2)cc1 (stereo not drawn)	?	-1%	22%	8%[12.7 µM]	50µM*	45µM*
CN(Cc1ccccc1)C(=O)CNC(=O)C1CCCN(S(=O)(=O)c2ccc(F)cc2)C1 (stereo not drawn)	16%	nt	nt	nt	nt	nt
CC(=O)c1cccc(OCC(=O)N(C)CC(=O)NCc2ccco2)c1	12%	nt	?	nt	nt	22µM*
CN1C[C@@H](NC(=O)Nc2ccccc2)C[C@H]1c1nc(-c2cnccn2)no1	9%[176 µM]	nt	nt	nt	nt	nt
CN1CCN(C(=O)[C@@H]2CCC[C@@H](NC3CCC3)CN(C)C(=O)C2)CC1	67%[176 µM]	nt	nt	nt	nt	nt
Cc1cc(C)cc(N(C(=O)Cn2nnc3ccccc32)C(C(=O)NCc2ccco2)c2ccncc2)c1 (stereo not drawn)	-12%	45µM*	24%	?	-3%	14%
Cc1ccc(C(C[N+](=O)[O-])c2c(N)n(C)c(=O)n(C)c2=O)cc1 (stereo not drawn)	10%	4%	72%	?	-27%	-9%
Cc1ccc(/C=C/C(=O)c2c(C)cc(C)[nH]c2=O)cc1	-2%	6%	-1%	-4%[59 µM]	6%	-17%
COc1ccc(Nc2nc(OC)nc(N3CCN(c4ccc(OC)cc4)CC3)n2)cc1	?	7%	27%	?	-17%	-28%
Cc1cccc(CCNC(=O)C2CCN(S(=O)(=O)N3CCOCC3)CC2)c1	24%	13%	-1%	15%	1%	-26%
Cc1ccc(NC(=S)N/N=C/c2cccn2Cc2ccccc2F)cc1	0%	-7%	26%	?	28µM*	?
NC(=O)C1CCN(CC(=O)Nc2cc(S(=O)(=O)N3CCOCC3)ccc2N2CCCC2)CC1	1%	nt	20%	20µM*	-1%	-7%
O=[N+]([O-])c1ccc(/C=N/Nc2nc(NCc3ccccc3)nc(N3CCOCC3)n2)cc1	2%	-9%	57%	30%	-6%	-25%
C#CCOCCOCCOCCNc1nc(N2CCN(C(=O)[C@H](CCCCN)n3cc(C(N)CC(C)C)nn3)CC2)nc(N2CCN(C(=O)[C@H](CCC(=O)O)n3cc(C(N)[C@H](C)CC)nn3)CC2)n1 (stereo partly drawn)	nt	5%	49%	-136%[59 µM]	50µM*	50µM*
CC(c1nc2ccccc2c(=O)[nH]1)N1CCN(C)CC1 (stereo not drawn)	0%	-2%	?	?	10%	71µM*
COc1ccc(C(=O)OCC(=O)NCc2ccco2)cc1OC	11%	0%	16%	45µM*	-35%	-26%
Cc1ccc(OCc2ccc(C(=O)N3CCOCC3)cc2)cc1C	?	35µM*	30%	?	0%	-13%
O=C(N/N=C\c1c(O)ccc2ccccc12)c1cncc(Br)c1	?	11%	68%	16%	35µM*	56µM*
CCN(CCCNC(=O)CCn1c(=O)[nH]c2ccccc2c1=O)c1ccccc1	43%	12%	13%	50µM*	-1%	-27%

High-throughput results deposited in PubChem by National Center for Advancing Translational Sciences (NCATS).
